For 91 compounds, activation results are on record in PubChem BioAssay AID504692 (The Scripps Research Institute Molecular Screening Center, 2011).

Each structure is given as a SMILES string. In all, about 340,000 compounds went through this assay and about 2,000 (0.59%) were called active. The entries come from a sample that favours actives as a whole. Values without a mark were called inactive. No stated cut-off is given here; in the data, active means activation mostly above about 9.5% (no sharp cut-off); inactive means mostly below about 7.6%.

Chain of 5-hydroxytryptamine receptor 5A (Homo sapiens) (P47898 whole entry, looked up): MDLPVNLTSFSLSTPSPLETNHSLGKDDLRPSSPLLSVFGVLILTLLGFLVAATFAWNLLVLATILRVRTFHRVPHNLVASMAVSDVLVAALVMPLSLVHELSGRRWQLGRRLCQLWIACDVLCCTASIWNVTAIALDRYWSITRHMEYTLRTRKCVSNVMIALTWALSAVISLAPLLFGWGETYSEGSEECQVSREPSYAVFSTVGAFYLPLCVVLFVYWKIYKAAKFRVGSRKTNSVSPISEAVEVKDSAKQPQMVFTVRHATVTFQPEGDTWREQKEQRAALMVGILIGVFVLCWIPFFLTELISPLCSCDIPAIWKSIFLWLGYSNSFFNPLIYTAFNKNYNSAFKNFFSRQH

The assay concerns the target 5-hydroxytryptamine receptor 5A (Homo sapiens) (UniProt P47898). Kind of assay: HTR5A agonists in luminescence cell assay, primary screen, counter-screen for OPRM1-OPRD1 heterodimer agonist project, full-deck HTS (AID 504692).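 Further: 0% = cells with vehicle only and 100% = reference agonist.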 The note with it: cell-based, at 9.3 µM, active compounds read high.
Consider `O=S(=O)(NC1CCCC1)c1ccc(-n2cnnn2)cc1`, for which the activation is 4.29%.
Under `Cc1ccc(CCC(=O)Nc2ncc(Cc3cc(Cl)ccc3Cl)s2)o1` stands 17.4% (active).
In the case of `Cc1ccc(CNC(=O)[C@@H](NC(=O)Cc2ccccc2)C(C)C)cc1`, the activation is -1.89%.
For `Cc1ccc(NC(=O)COc2ccc(/C=C3/NC(=O)NC3=O)cc2)cc1`, the activation is 1.1%.
In the case of `O=C(Nc1nc(-c2ccco2)c(-c2ccco2)s1)c1ccco1`, the activation was 5.45%.
As for `CCCCCN(C(=O)NC(=O)Nc1ccccc1OC)S(C)(=O)=O`, the activation is -1.57%.
Next, `Cc1ccc(-n2c(SCC(=O)NCCC3=CCCCC3)nc3n[nH]c(C)c3c2=N)cc1Cl`: 12.6% (active); `O=C(CCS(=O)(=O)c1cccc2nsnc12)N1CCN(c2ccccc2F)CC1`: 5.73%; `Cc1ccc(S(=O)(=O)/N=C(/Nc2ccc3[nH]c(=O)[nH]c3c2)c2ccccc2)cc1`: 3.44%.
As for `CC(C)OC(=O)c1ccc(NCc2cc(O)ccc2O)cc1Cl`, the activation is 3.07%.
With `Cc1noc(C)c1S(=O)(=O)N(CC(=O)NCc1ccc(Cl)cc1)c1ccc2c(c1)OCO2`, the activation was 1.78%.
Under `CN(C)CCCO/N=C(\c1ccccc1)c1ccncc1` stands 7.85%.
Next, `COc1ccc(C(C#N)Nc2ccc(C)cc2)cc1` (stereo unspecified): 2.71%; `Cc1ccc(CNC(=O)C2CCCN2C(=O)NCc2ccccc2)cc1` (stereo unspecified): -0.36%; `CNc1nnc(-c2ccco2)s1`: 15.4% (active).
Under `CN(CC(=O)Nc1ccc(F)cc1)CC(=O)Nc1ccc(Cl)c(S(=O)(=O)N2CCOCC2)c1` stands 5.23%; under `COc1ccc(NC(=O)CSc2nnc(-c3ccccc3F)n2C2CC2)cc1S(N)(=O)=O`, -5.29%; under `CCCCN(CCCC)CCC(O)c1cc2c(Cl)cc(Cl)cc2c2cc(C(F)(F)F)ccc12` (stereo unspecified), 5.23%.
Turning to `COc1ccc(Cl)cc1NC(=O)CN(C)C(=O)c1cc(-c2cccs2)nn1-c1ccccc1`, the activation was -7.03%.
Consider `CCOc1cc(N2CCOCC2)c(OCC)cc1NC(=O)C1=NN(c2cccc(C)c2)C(=O)CC1`, for which the activation was 11.3%.
Next, `CC(C)(C)NS(=O)(=O)CC12CCC(CC1=O)C2(C)C` (stereo unspecified): 3.18%; `O=C1COc2ccc(C(=O)COC(=O)C3CC(O)CN3S(=O)(=O)c3ccc(Cl)cc3)cc2N1` (stereo unspecified): 2.08%; `COc1ccc(C(=O)NC(=S)Nc2ccccc2N2CCN(S(C)(=O)=O)CC2)cc1OC`: -1.57%.
Regarding `CC[C@]12c3[nH]c4cc(CCC(=O)N(C)C)ccc4c3CCN1C(=O)[C@@H](CC(=O)NCCCN(C)C)C[C@@H]2C(=O)N1CCN(C(=O)c2ccco2)CC1`, the activation is 4.2% (active).
In the case of `Cc1nc(C(=O)NCc2ccccc2)sc1C1(C)CC(c2cccnc2)=NO1` (stereo unspecified), the activation is 6.13%.
For the compound `CC[C@]12c3[nH]c4cc(CCC(=O)N(C)C)ccc4c3CCN1C(=O)[C@@H](CC(=O)NCCCn1ccnc1)C[C@@H]2C(=O)N1CCN(C(=O)C2CC2)CC1`, the activation is 2.93%.
`O=C(NCc1cc(F)cc(C(F)(F)F)c1)C1CCC(=O)N(C2CCCC2)C1` (stereo unspecified): the activation is 2.09%.
On to `CCCOc1cccc(C(=O)Nc2ccccc2C(=O)N2CCN(C)CC2)c1`, for which the activation is -7.36%.
Regarding `CC1CCN(S(=O)(=O)c2ccc3c(ccn3CC(=O)O)c2)CC1`, the activation is 9.91% (active).
Turning to `C/C(=N\NC(=S)NC1CCCCC1)c1ccc(C)o1`, the activation is 6.64%.
Next, `Cc1ccc2nc(-c3ccncc3)cc(C(=O)Nc3ccc4c(c3)OCCO4)c2c1`: 12.6% (active); `CCN(CC)CCNC(=O)CCCCCn1c(=O)[nH]c2cc(C(=O)OC)ccc2c1=O`: 1.57%; `COc1ccc(-c2ocnc2C(=O)Nc2ccc3c(c2)CCC3)cc1`: 16.5% (active).
Take `CCOC(=O)c1c(NC(=O)NC(C)(C)C)sc2c1CCN(C)C2`: the activation is -2.16%.
As for `O=C(NCc1ccccc1)c1ccc(S(=O)(=O)Nc2cccc(C(F)(F)F)c2)cc1`, the activation is 2.56%.
As for `CC(C)(C)C1C/C(=C/c2ccco2)C(=O)/C(=C/c2ccco2)C1` (stereo unspecified), the activation was 10.1% (active).
Take `CC1CCC2CCCCC2N1C(=O)c1cc([N+](=O)[O-])cc([N+](=O)[O-])c1` (stereo unspecified): the activation was 4.16%.
Turning to `CCCCCCCCCCOC(=O)Cn1c(COc2ccc(C)cc2)[n+](C)c2ccccc21`, the activation is 9.74% (active).
As for `O=C(Nc1cccc(S(=O)(=O)N2CCCC2)c1)c1cncc(Br)c1`, the activation is 0.81%.
Under `CCC(=O)Nc1ccc(C(=O)Nc2cc(C)on2)cc1` stands 6.16%; under `COc1ccccc1S(=O)(=O)NCc1ccc(C(=O)N(C)Cc2ccc(F)cc2)cc1`, 16.9% (active).
`CC(C)(C)OC(=O)N1CCC(NC(=O)c2[nH]cnc2C(=O)N[C@@H](Cc2ccccc2)C(=O)OCc2ccccc2)CC1`: the activation is 38% (active).
On to `CCN1CCN(C(=O)C2CCN(S(=O)(=O)c3cc(Cl)ccc3Cl)CC2)CC1`, for which the activation is 1.91%.
`NC(=O)c1ncn([C@@H]2O[C@H](CNCc3cnc(N4CCOCC4)s3)[C@@H](O)[C@H]2O)n1`: the activation was -1.96%.
With `COc1ccc(C(=O)C2CCCN(C(=O)c3ccc(OC)o3)C2)c(C)c1` (stereo unspecified), the activation is -0.4%.
On to `CCOC(=O)c1c(NC(=O)Cn2nc(C(F)(F)F)cc2C)sc2c1CCC2`, for which the activation was 12.1% (active).
Regarding `CN(CCC(=O)Nc1cc(S(=O)(=O)N(C)C)ccc1Cl)CC(=O)Nc1ccc(F)cc1`, the activation was 11.8% (active).
As for `Cc1c(C2=CCN(S(=O)(=O)c3ccc(Cl)cc3)CC2)c2ccccc2n1C`, the activation was 1.24%.
`CCNS(=O)(=O)c1ccc(NC(=O)c2cncc(Br)c2)cc1`: the activation was 0.87%.
As for `CN(Cc1cnccn1)C(=O)c1cc(COc2cccc(C(F)(F)F)c2)on1`, the activation is 0.68%.
With `COc1cc(-c2c(-c3ccc4c(c3)OCO4)noc2C)ccc1F`, the activation is -0.29%.
As to `CCCCCCCCCCOC(=O)Cn1c(COc2cccc(OC)c2)[n+](C)c2ccccc21`, the activation was 13.7% (active).
On to `CC(C)Oc1ccc(C(=O)NCC(=O)Nc2ccc3c(c2)CCC3)cc1`, for which the activation was -1.62%.
Regarding `O=C(C1CCC(=O)N(C2CC2)C1)N1CCN(c2ccc(Cl)cc2)CC1` (stereo unspecified), the activation is 0.66%.
Regarding `CN(Cc1ccco1)S(=O)(=O)c1nnc(NC(=O)c2ccccc2)s1`, the activation is 2.57%.
As for `Cc1ccccc1NC(=O)CSc1ccc2nnc(-c3ccccn3)n2n1`, the activation is -2.77%.
With `CC(=O)Nc1ccc(S(=O)(=O)N2CCn3cccc3C2C)cc1` (stereo unspecified), the activation was -2.82%.
As to `O=C(/C=C/c1cccc(C(F)(F)F)c1)N1CCN(c2ccccn2)CC1`, the activation was 10.6% (active).
On to `CCc1c(Nc2ccccc2Cl)nc(N)[nH]c1=O`, for which the activation is -3.6%.
Under `NC(=O)N1CCCC1C(=O)Nc1ccc(Cl)c(Cl)c1` (stereo unspecified) stands 1.66%; under `COCCCNC(=O)CN1CCN(Cc2ccccc2Cl)C1=O`, 2.41%; under `CC(CCn1cccn1)NC(=O)CCc1nnc(CCc2ccccc2)o1` (stereo unspecified), 4.98%.
Regarding `CC1C(=O)N(Cc2ccccc2)c2ccccc2N1C(=O)c1ccccc1` (stereo unspecified), the activation is 0.41%.
Take `O=C(COC(=O)/C=C/c1ccc(S(=O)(=O)N2CCCCCC2)cc1)NCc1ccccc1Cl`: the activation was -5.05%.
As for `COc1ccccc1CNC(=O)COn1nnc2ccc(S(=O)(=O)N3CCOCC3)cc21`, the activation is -2.13%.
As to `Cc1ccc(C(=O)N2CC(=O)Nc3ccccc32)o1`, the activation is -6.07%.
Regarding `COc1ccccc1CNC(=O)C1CCN(S(=O)(=O)c2ccc3c(c2)CC(C)N3C(=O)C2CC2)CC1` (stereo unspecified), the activation was -0.1%.
`CCCn1c(SCC(=O)Nc2c(C)cccc2C)nnc1C(C)C`: the activation is -3.62%.
Next, `Cc1ccc(C(=O)Nc2ccc3c(c2)OCCO3)cc1S(=O)(=O)N1CCOCC1`: 0.67%; `Cc1cc(-c2ccc(C)c(S(=O)(=O)Nc3ccc(S(N)(=O)=O)cc3)c2)on1`: 1.19%.
As for `COc1cccc(CNCc2ccc3c(c2)OCO3)c1`, the activation was 9.7%.
`O=C(COC(=O)CCCNC(=O)c1ccc(Cl)cc1)Nc1cc(Cl)ccc1Cl`: the activation is 7.08%.
For the compound `O=C(CSc1ccccc1)Nc1cccc(S(=O)(=O)N2CCCCC2)c1`, the activation was -8.72%.
Next, `O=C(CNCc1cccs1)Nc1cc(S(=O)(=O)N2CCCC2)ccc1Cl`: -2.05%; `CCOc1ncccc1C(=O)Nc1ccc2c(c1)OCCO2`: 0.83%.
As for `O=C(/C=C/c1cccc([N+](=O)[O-])c1)NCCSCc1ccco1`, the activation is -1.08%.
Regarding `O=C(CCNS(=O)(=O)c1ccccc1C(F)(F)F)NCc1ccc2c(c1)OCO2`, the activation is -3.01%.
Regarding `Cc1cc(C)c(S(=O)(=O)NCC(c2ccc3c(c2)OCO3)N2CCOCC2)c(C)c1` (stereo unspecified), the activation was -4.07%.
Next, `CCC(C)NC(=O)CCCc1ccccc1` (stereo unspecified): 14.8% (active); `C=CCSc1nnc2c(n1)-c1cccc3cccc-2c13`: -0.69%; `CC(NC(=O)COc1ccc(-c2ccccc2)cc1)C1CCCO1` (stereo unspecified): 4.73%.
As to `CC(=O)N1CCN(S(=O)(=O)c2c(F)cc(F)c(Cl)c2F)CC1`, the activation is 11.6% (active).
`CCOC(=O)C1CSC(CC(=O)Nc2ccc(OCC)cc2)C(=O)N1` (stereo unspecified): the activation was -5.17%.
On to `COc1cccc(-n2c(SCC(=O)c3c[nH]c4ccccc34)nc3ccccc3c2=O)c1`, for which the activation is -2.91%.
For `O=C(CSc1nncn1-c1cccnc1)N1CCOCC1`, the activation is 1.54%.
Next, `COc1ccc(COC(=O)NC(C(=O)O)c2ccccc2)cc1` (stereo unspecified): -0.04%; `Cc1ccc(C)c(NC(=O)CCC(=O)N/N=C2/CC(=O)CC(C)(C)C2)c1`: 0.95%.
Next, `CC(C)(C)n1ncc2c(=O)n(Cc3ccc(Cl)cc3)cnc21`: 3.5%; `COc1ccc(S(=O)(=O)N2CCN(CC(=O)N3c4ccccc4CC3C)CC2)cc1OC` (stereo unspecified): 22.4% (active); `O=C(COc1ccc(-n2cnnn2)cc1)Nc1ccccc1Cl`: 5.09%.
Next, `Cc1ccc(S(=O)(=O)N(Cc2cccc([N+](=O)[O-])c2)C(=O)N2CCN(C)CC2)cc1`: 0.8%.
